This is a sample that favours compounds with a hit; in the whole collection about 0.43% have one here.
PKA-R2B act: activates the human PKA-R2B holoenzyme complex; P22694+P31323; PKA-R2B holoenzyme dissociation, Cy5-IP20 fluorescence polarization; R2B truncated from residue 108, S112A mutant; 0% DMSO only, 100% 113 µM cGMP; activation, % at 11.4 µM; 340,000 compounds, 0.079% hits; AID 504700;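 active means activation above a cutoff set at the mean over all compounds plus 3 SD, cut at about 18% in these data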;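 further: higher means more holoenzyme dissociation and a rise in polarization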
PKA-R1A activ: PKA-R1A complex activation; 340,000 compounds, 0.083% hits; PKA-R1A dissociation, Cy5-IP20 fluorescence polarization; scaled: DMSO 0%, 113 µM cGMP 100%; activation, % at 11.4 µM;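 active means percent activation above the mean of all tested compounds plus 3 SD, cut at about 19% in these data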;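 further: higher means more PKAc released from R1A so a rise in polarization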
HDAC3 inh: blocks human histone deacetylase 3; 320,000 compounds, 0.15% hits; AID 2718; O15379; recombinant HDAC3, fluorogenic peptide/trypsin coupled, fluorescence; inhibition, % at 8.3 µM; in the data active means inhibition above about 26%, passing the limit was not always enough
Rtt109 HAT inh: blocks Candida albicans Rtt109/Vps75 acetyltransferase activity | Q5AAJ8 | purified Rtt109/Vps75, ThioGlo CoA-SH fluorescence, 4 h | inhibition, % at 34.9 µM | 330,000 compounds, 0.16% hits | AID 540336;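 active means inhibition of at least 50% in every replicate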
R2B FP artifact: counter-screen for PKA-R2B activators: fluorescence polarization artifacts | activation, % at 11.4 µM | 270 compounds, 6% hits | shares compounds with PKA-R2B act | AID 504796 | FP artifact counterscreen; in the data active means activation above about 20%;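 further: Cy5 labelled IP20 peptide probe with compound but no PKA protein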
PKA-R2B act conf: confirmation of human PKA-R2B complex activators; shares compounds with PKA-R2B act; activation, % at 11.4 µM; fluorescence polarization, activation; AID 504797; 270 compounds, 9% hits; in the data active means activation above about 19%
Target sequence (P31323 whole entry, looked up): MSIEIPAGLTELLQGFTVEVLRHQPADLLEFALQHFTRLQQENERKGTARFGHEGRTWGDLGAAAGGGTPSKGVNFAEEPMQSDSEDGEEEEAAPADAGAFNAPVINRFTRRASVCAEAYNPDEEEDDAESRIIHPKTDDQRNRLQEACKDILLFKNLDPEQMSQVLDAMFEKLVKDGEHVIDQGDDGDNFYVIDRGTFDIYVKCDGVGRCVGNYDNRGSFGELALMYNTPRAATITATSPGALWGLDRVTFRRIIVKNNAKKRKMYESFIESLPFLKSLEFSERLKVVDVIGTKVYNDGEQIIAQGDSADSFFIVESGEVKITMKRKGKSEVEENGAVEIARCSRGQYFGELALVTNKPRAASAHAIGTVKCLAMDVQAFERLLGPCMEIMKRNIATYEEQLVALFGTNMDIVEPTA
Active calls of the source: *; ? = inconclusive; nt = no result given; ! = not confirmed by another sample.

SMILES	PKA-R2B act	PKA-R1A activ	HDAC3 inh	Rtt109 HAT inh	R2B FP artifact	PKA-R2B act conf
O=c1cnn([C@@H]2O[C@H](CO)[C@@H](O)[C@H]2O)c(=O)[nH]1	-7	-9	3	6	nt	nt
CN1CCc2cccc3c2[C@H]1Cc1ccc(O)c(O)c1-3	-4	5	1	100*!	nt	nt
COc1cc(/C=N/N=C(N)N)ccc1OCc1ccccc1Cl	-14	1	9	69*	nt	nt
CCOc1ccc(NC(=O)CN2C(=O)NC3(CCCCCC3)C2=O)cc1	20*	-4	0	11	-3	-3
O=C(N/N=C/c1coc2ccccc2c1=O)c1cc(Br)c(O)c(Br)c1	0	1	46*	0	nt	nt
CC(C)[C@H](NC(=O)c1ccccc1)C(=O)Nc1cccc(S(=O)(=O)N2CCOCC2)c1	8	-3	-4	-14	nt	nt
CC(C)C[C@H](NC(=O)c1nc[nH]c1C(=O)N[C@@H](CC(C)C)C(=O)OC(C)(C)C)C(=O)OC(C)(C)C	5	6	1	-3	nt	nt
O=S1(=O)N[C@@H](c2ccccc2)COc2cc(Br)ccc21	3	10	nt	nt	nt	nt
CC(C)C(=O)N(c1ccc2oc(=O)sc2c1)S(=O)(=O)c1ccccc1	6	-4	1	14	nt	nt
O=C(NC1CCCCC1)c1c(O)nc2sccn2c1=O	20*	4	5	6	8	0
Nc1nc(-c2ccco2)nn1C(=O)c1ccc(Cl)cc1	1	-9	?	7	nt	nt
COc1cc(OC)cc(C(=O)Nc2nc(-c3ccccc3)c(-c3ccccc3)o2)c1	-2	10	5	nt	nt	nt
CCNC(=S)NNc1nc(N2CCOCC2)nc(N2CCOCC2)n1	19*	-10	6	-1	1	1
N#Cc1ccccc1OCC(=O)Nc1ccccc1C(=O)NC1CC1	-2	-4	-7	-3	nt	nt
COc1ccc(C(=O)NC2(C(F)(F)F)N=C3SCCN3C2=O)cc1 (stereo not drawn)	19*	-1	-15	-1	0	-3
Cn1cc([C@@H]2C[C@H]3CN(Cc4cccc(Cl)c4)C(=O)[C@]34CCCN24)c(-c2ccccc2)n1	-18	-9	0	-4	nt	nt
Cc1n[nH]c(=O)c2c(NC(=O)CSc3nncs3)oc(C)c12	-2	-8	2	-3	nt	nt
Cc1ccc(/C=N/NC(=O)c2nnn(-c3nonc3N)c2-c2ccc3c(c2)OCO3)s1	3	1	-3	-2	nt	nt
COC(=O)c1cccc(N(CC(=O)NC2CCCCC2)C(=O)CNC(=O)c2cccs2)c1	8	-1	11	2	nt	nt
CC(=O)N1CCCC(C(=O)c2ccc3c4c(cccc24)CC3)C1 (stereo not drawn)	25*	1	-6	4	2	0
Cc1cc(C(=O)NC2CCCN(Cc3ccc(Cl)cc3)C2)c(C)o1 (stereo not drawn)	20*	3	2	-5	2	0
O=S(=O)(Nc1cc2nc3ccccc3nc2n1Cc1ccccc1)c1ccc(Cl)cc1	22*	-5	-8	5	1	7
N#CC1=C(S)N(c2ccccc2)C(c2cccs2)NC1=O (stereo not drawn)	2	-7	2	109*	nt	nt
Cc1nn(CC(=O)OCC(=O)Nc2ccccc2[N+](=O)[O-])c(C)c1[N+](=O)[O-]	19*	4	1	-2	-1	3
Cc1ccc(C(=O)Nc2ccc(NC(=O)c3ccco3)c(C)c2)cc1	8	2	-16	22	nt	nt
SMILES	PKA-R2B act	PKA-R1A activ	HDAC3 inh	Rtt109 HAT inh	R2B FP artifact	PKA-R2B act conf
CCOc1ccccc1/C=C(\C#N)C(=O)NC1CC1	nt	nt	8	nt	nt	nt
Cc1cccc(CCNC(=O)CNS(=O)(=O)c2ccc3nc(C)sc3c2)c1	-3	-2	5	-3	nt	nt
COC(=O)c1cccc(Oc2cccc(Cl)n2)c1	2	-3	-1	54*	nt	nt
CC[C@@]1(c2ccccc2)C(=O)N(C(=O)OC)N1C(=O)OC	3	-7	9	5	nt	nt
C=C(C)c1cccc(C(C)(C)NC(=O)Nc2ccc3[nH]c(=O)[nH]c3c2)c1	-16	3	5	2	nt	nt
C[C@H]1CN([C@@H](C)CO)C(=O)c2cccc(NC(=O)Nc3ccc(C(F)(F)F)cc3)c2O[C@@H]1CN(C)S(=O)(=O)c1ccc(Cl)cc1	-2	-8	34*	4	nt	nt

High-throughput results: PubChem BioAssay, several laboratories
